Read-out in experiment [1]: Forkhead box O1 (FOXO1), FOXO1 (gene 2308)
As to the kind of experiment: LTEA_HepaRG_FOXO1: Life Technologies and Expression Analysis (LTEA) Assay for Forkhead box O1 (FOXO1) using HepaRG (AID 2283456). The note with it: mRNA level, 48 h; actives raise or lower the signal. In outline:
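HepaRG, 48 h exposure, 8-pt half-log series from 100 uM in 0.5% DMSO, duplicates; Fluidigm qRT-PCR mRNA, housekeeping-normalised; bidirectional fit vs DMSO baseline.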

The nature of experiment [2]: CEETOX_H295R_TESTO: CeeTox H295R High-throughput Steroidogenesis Assay for Testosterone (TESTO) (AID 2283457).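 Note: cells exposed to chemicals for 48 h before medium collection.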 The note with it: actives raise or lower the signal. Put shortly: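 H295R human adrenal cells in DMEM/F12 with ITS+ and Nu-Serum, exposed to chemicals for 48 h. Testosterone in medium measured by MTBE extraction, reverse-phase HPLC-MS/MS; bidirectional fit versus DMSO baseline. MTT viability checked in same wells.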

Read-out in experiment [3]: growth arrest and DNA damage 45 (GADD45A), GADD45A (gene 1647)
The experiment is described as follows: LTEA_HepaRG_GADD45A: Life Technologies and Expression Analysis (LTEA) Assay for growth arrest and DNA damage 45 (GADD45A) using HepaRG (AID 2283458). The note with it: mRNA level, 48 h; actives raise or lower the signal. In outline: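 GADD45A expression was measured by TaqMan qRT-PCR against three housekeeping genes (ACTB, GAPDH, POLR2A) after 48 h treatment of HepaRG cells. Eight-point half-log series up to 100 uM in 0.5% DMSO, run in duplicate.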

Read-out in experiment [4]: Forkhead box O3 (FOXO3), FOXO3 (gene 2309)
As to the kind of experiment: LTEA_HepaRG_FOXO3: Life Technologies and Expression Analysis (LTEA) Assay for Forkhead box O3 (FOXO3) using HepaRG (AID 2283459). To be noted: mRNA level, 48 h; actives raise or lower the signal. Put shortly: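 qRT-PCR readout of FOXO3 transcript, normalized to three housekeeping genes (ACTB, GAPDH, POLR2A); gain or loss fitted against 0.5% DMSO vehicle. HepaRG cells, 48 h chemical exposure, 8-point half-log series, top 100 uM.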

Read-out in experiment [5]: growth arrest and DNA damage 45 (GADD45B), GADD45B (gene 4616)
As to the kind of experiment: LTEA_HepaRG_GADD45B: Life Technologies and Expression Analysis (LTEA) Assay for growth arrest and DNA damage 45 (GADD45B) using HepaRG (AID 2283461). The note with it: mRNA level, 48 h; actives raise or lower the signal. In outline:
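Differentiated HepaRG cells, plated 48 h then switched to serum-free induction medium, were exposed 48 h in duplicate to eight half-log concentrations from 100 uM in 0.5% DMSO; mRNA quantified by qRT-PCR, normalized to ACTB/GAPDH/POLR2A, bidirectional fit versus DMSO.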

Read-out in experiment [6]: ABC Transporter (ABCC3), ABCC3 (gene 8714)
As to the kind of experiment: LTEA_HepaRG_ABCC3: Life Technologies and Expression Analysis (LTEA) Assay for ABC Transporter (ABCC3) using HepaRG (AID 2283462). The note with it: mRNA level, 48 h; actives raise or lower the signal. In outline:
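HepaRG cells in serum-free induction medium were exposed for 48 h in duplicate to 8-point half-log concentrations topping at 100 uM in 0.5% DMSO. ABCC3 mRNA was measured by qRT-PCR normalized to ACTB, GAPDH and POLR2A, with bidirectional fitting versus DMSO.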

Read-out in experiment [7]: ABC Transporter (ABCB11), ABCB11 (gene 8647)
The experiment is described as follows: LTEA_HepaRG_ABCB11: Life Technologies and Expression Analysis (LTEA) Assay for ABC Transporter (ABCB11) using HepaRG (AID 2283463). The note with it: mRNA level, 48 h; actives raise or lower the signal. Put shortly:
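HepaRG, 48 h exposure, 8-pt half-log CRC top 100 uM, 0.5% DMSO vehicle, duplicates. Readout: TaqMan qRT-PCR of ABCB11 mRNA, housekeeping-normalized (ACTB/GAPDH/POLR2A). Bidirectional fit vs DMSO baseline.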

Read-out in experiment [8]: ABC Transporter (ABCC2), ABCC2 (gene 1244)
The experiment is described as follows: LTEA_HepaRG_ABCC2: Life Technologies and Expression Analysis (LTEA) Assay for ABC Transporter (ABCC2) using HepaRG (AID 2283464). To be noted: mRNA level, 48 h; actives raise or lower the signal. Put shortly: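 HepaRG cells were plated 48 h, switched to serum-free induction medium, then exposed in duplicate for 48 h to 8 concentrations (top 100 uM, half-log steps, 0.5% DMSO). ABCC2 mRNA was measured by qRT-PCR normalized to ACTB/GAPDH/POLR2A; bidirectional fitting versus DMSO.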

Read-out in experiment [9]: Broad substrate specificity ATP-binding cassette transporter ABCG2 (Homo sapiens) (UniProt Q9UNQ0)
As to the kind of experiment: LTEA_HepaRG_ABCG2: Life Technologies and Expression Analysis (LTEA) Assay for ABC Transporter (ABCG2) using HepaRG (AID 2283465). To be noted: mRNA level, 48 h; actives raise or lower the signal. In outline: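 HepaRG, 48 h exposure, 8-pt half-log series from 100 uM, 0.5% DMSO vehicle, duplicates. Readout: ABCG2 transcript by qRT-PCR (Fluidigm array), housekeeping-normalized; bidirectional curve fit relative to DMSO baseline.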

Read-out in experiment [10]: ABC Transporter (ABCB1), ABCB1 (gene 5243)
The experiment is described as follows: LTEA_HepaRG_ABCB1: Life Technologies and Expression Analysis (LTEA) Assay for ABC Transporter (ABCB1) using HepaRG (AID 2283460). The note with it: mRNA level, 48 h; actives raise or lower the signal. In outline:
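HepaRG, 48 h exposure, 8-pt half-log series from 100 uM, 0.5% DMSO vehicle, duplicates. Readout: ABCB1 transcript by Fluidigm TaqMan qRT-PCR, housekeeping-normalized; bidirectional curve fit vs DMSO baseline.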

The structures appear in SMILES notation. Activity calls are given as the source filed them. Rule for the calls: active = hit-call score of the fitted dose curve at least 0.9, where 1 is the maximum; inactive = score below 0.9.

Sequence of Broad substrate specificity ATP-binding cassette transporter ABCG2 (Homo sapiens) (Q9UNQ0 whole entry, looked up): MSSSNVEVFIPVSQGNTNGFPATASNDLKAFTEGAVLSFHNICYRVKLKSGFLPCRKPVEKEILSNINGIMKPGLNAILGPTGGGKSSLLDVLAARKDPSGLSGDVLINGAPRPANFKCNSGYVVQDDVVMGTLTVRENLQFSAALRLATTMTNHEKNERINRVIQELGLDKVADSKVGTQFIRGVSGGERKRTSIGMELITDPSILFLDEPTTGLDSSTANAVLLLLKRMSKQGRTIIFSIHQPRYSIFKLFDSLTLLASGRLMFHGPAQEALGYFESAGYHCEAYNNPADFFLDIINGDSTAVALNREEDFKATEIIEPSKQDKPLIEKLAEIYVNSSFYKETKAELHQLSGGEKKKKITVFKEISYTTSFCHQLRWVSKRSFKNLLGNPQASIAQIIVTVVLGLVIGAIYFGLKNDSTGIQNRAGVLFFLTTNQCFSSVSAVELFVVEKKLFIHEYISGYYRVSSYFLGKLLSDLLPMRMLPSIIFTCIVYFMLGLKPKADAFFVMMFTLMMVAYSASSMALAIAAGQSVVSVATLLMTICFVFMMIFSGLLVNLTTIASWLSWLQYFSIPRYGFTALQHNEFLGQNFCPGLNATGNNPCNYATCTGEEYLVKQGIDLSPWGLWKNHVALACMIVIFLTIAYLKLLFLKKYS

With `c1cc2ccc3cccc4ccc(c1)c2c34`, the result in experiment [1], in experiment [3], in [4], in experiment [5], in [6] and in [7] was inactive. For the same compound, the compound was called inactive in [8]. Also, the concentration at half-maximal activity (AC50) in [2] is 29.5 µM (active); in experiment [9], 4.08 µM (active).

Take `COS(=O)(=O)OC`: the call in experiment [1], in experiment [3], in experiment [4], in experiment [10], in experiment [5] and in experiment [6] was inactive. In addition, the call in [7], in experiment [8] and in experiment [9] was inactive.

As to `C[C@]12CCC(=O)C=C1CC[C@@H]1[C@@H]2CC[C@@]2(C)[C@H]1CC[C@]2(C)O`, the call in [1], in [4], in experiment [5], in experiment [6] and in [8] was inactive. For the same compound, the AC50 is 45.8 µM (active) in [3], 0.647 µM (active) in experiment [7] and 9.08 µM (active) in experiment [9].

Consider `CC(c1ccc(O)cc1)(c1ccc(O)cc1)c1ccc(O)cc1`, for which the AC50 in experiment [1] was 73.5 µM (active); in experiment [4], 70.9 µM (active); in [5], 35.9 µM (active); in experiment [7], 20.8 µM (active); in experiment [8], 81 µM (active); in experiment [9] it was 33.8 µM (active). In addition, the call in experiment [3] and in [6] was inactive.

For `C1CC2OC2CC1C1CO1` (configuration not stated), the result in [1], in experiment [3], in experiment [4], in experiment [5], in [6] and in experiment [7] was inactive. Also, the call in experiment [8] and in experiment [9] was inactive.

For `Clc1ccc(Cl)cc1`, the compound was called inactive in experiment [1], in experiment [3], in [4], in experiment [5], in experiment [6] and in [7]. Also, the compound was classed as inactive in experiment [8] and in experiment [9].

With `Nc1ccc(-c2ccc(N)cc2)cc1`, the compound was classed as inactive in experiment [1], in experiment [3], in [4], in [5], in [6] and in experiment [8]. Also, the compound was classed as inactive in experiment [9]. For the same compound, the AC50 in experiment [7] is 3.77 µM (active).

For `CCC(C)c1cc([N+](=O)[O-])cc([N+](=O)[O-])c1O` (configuration not stated), the AC50 in experiment [1] was 3.37 µM (active); in experiment [3], 1.07 µM (active); in [4], 1.77 µM (active); in [5] it was 10.7 µM (active); in experiment [7], 1.29 µM (active); in [8], 1.46 µM (active). Also, the compound was called inactive in experiment [6] and in experiment [9].

With `O=C(N[C@H]1CN2CCC1CC2)c1cc2ccoc2cn1`, the result in experiment [1], in experiment [3], in experiment [4], in experiment [5], in experiment [6] and in [7] was inactive. In addition, the call in experiment [8] and in experiment [9] was inactive.

Turning to `CC(C)(O)C(=O)Nc1ccc([N+](=O)[O-])c(C(F)(F)F)c1`, in experiment [1], the AC50 is 0.0468 µM (active). Further, the result in experiment [3], in experiment [4], in experiment [5], in [7], in [8] and in [9] was inactive.

Consider `COc1ccc(O)c(C(C)(C)C)c1`, for which the compound was classed as inactive in experiment [1], in experiment [3], in experiment [4], in experiment [5], in experiment [6] and in [7]. The compound was classed as inactive in experiment [8] and in experiment [9].

For the compound `Nn1cnnc1`, the compound was called inactive in experiment [1], in experiment [3], in experiment [4], in experiment [5], in [6] and in experiment [7]. Further, the call in [8] and in [9] was inactive.

For `CCOCCOC(C)=O`, the outcome in experiment [1], in experiment [3], in experiment [4], in [5], in experiment [6] and in experiment [7] was inactive. In addition, the call in experiment [8] and in experiment [9] was inactive.

Regarding `Clc1ccc(C(c2ccccc2Cl)C(Cl)(Cl)Cl)cc1` (configuration not stated), the compound was classed as inactive in [1], in experiment [3], in experiment [4], in experiment [5] and in experiment [6]. Further, the results for the AC50 in [7], in experiment [8] and in [9] were 72.3 µM (active), 13.2 µM (active) and 4.48 µM (active), respectively.

For `ClC1=C(Cl)[C@]2(Cl)[C@@H]3[C@H]4C[C@H]([C@@H]5O[C@H]45)[C@@H]3[C@@]1(Cl)C2(Cl)Cl`, the outcome in experiment [1], in experiment [3], in experiment [4], in [5] and in [6] was inactive. Moreover, the figures for the AC50 in experiment [7], in experiment [8] and in [9] were 5.27 µM (active), 2.13 µM (active) and 6.76 µM (active), respectively.

With `O=C(O)C(F)(F)C(F)(F)C(F)(F)C(F)(F)C(F)(F)C(F)(F)C(F)(F)C(F)(F)C(F)(F)F`, the AC50 in experiment [1] is 81.6 µM (active); in experiment [3], 85.5 µM (active); in experiment [6], 88.5 µM (active); in experiment [7], 61 µM (active); in experiment [8], 94.8 µM (active). The compound was classed as inactive in [4], in [5] and in experiment [9].

For `CCSC(=O)N(CC)C1CCCCC1`, the compound was classed as inactive in experiment [1], in [3], in experiment [4], in experiment [5], in experiment [6] and in [7]. Besides, the compound was called inactive in experiment [8] and in experiment [9].

What is called AC50 is the midpoint of the concentration-response curve, whichever way the signal moves.

Values taken from PubChem BioAssay (EPA / NIEHS).
